# Results as given in PubChem BioAssay (EPA / NIEHS).
# Inconclusive results are not listed. The source holds several records for some structures; these can differ, active in one and inactive in another. Active and inactive are the calls of the source. The calls were made as follows, unless noted: active = hit-call score of the fitted dose curve at least 0.9, where 1 is the maximum; inconclusive = response in the unintended direction; inactive = score below 0.9.
# Legend:
# [1] = TOX21_p53_BLA_p2_viability: Viability Assessment in the Tox21 HCT-116 p53 Agonism Beta-lactamase Assay, Phase 2 (AID 2283591);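 also: compound exposure lasted 16 h at 37 °C; actives lower the ATP signal meaning cytotoxicity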
# Summary of the method: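 HCT116 p53-bla cells, 4000/well, dosed after 5 h plating (217-fold dilution of DMSO stocks) and incubated 16 h at 37C. Viability taken as cellular ATP by CellTiter-Glo luminescence after 30 min RT; signal loss marks cytotoxicity.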
# [2] = biological target: Cellular tumor antigen p53 (Homo sapiens) (UniProt P04637); experiment: TOX21_p53_BLA_p2_ratio: Tox21 HCT-116 p53 Agonism Beta-lactamase Assay, Ratio, Phase 2 (AID 2283592)
# Chain of Cellular tumor antigen p53 (Homo sapiens) (P04637 whole entry, looked up): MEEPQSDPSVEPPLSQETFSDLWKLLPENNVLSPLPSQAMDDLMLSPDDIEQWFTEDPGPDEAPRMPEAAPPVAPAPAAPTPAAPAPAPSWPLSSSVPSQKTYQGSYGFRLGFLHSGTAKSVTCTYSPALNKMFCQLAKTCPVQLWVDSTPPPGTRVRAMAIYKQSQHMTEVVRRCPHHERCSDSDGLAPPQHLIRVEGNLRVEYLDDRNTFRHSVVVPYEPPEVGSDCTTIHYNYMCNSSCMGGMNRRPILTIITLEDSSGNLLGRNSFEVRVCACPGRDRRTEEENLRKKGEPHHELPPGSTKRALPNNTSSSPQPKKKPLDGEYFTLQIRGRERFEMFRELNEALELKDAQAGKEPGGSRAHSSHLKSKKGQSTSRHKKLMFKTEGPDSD
# Summary of the method: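 Cleaved-to-uncleaved substrate ratio (460 vs 530 nm) measured in HCT116 cells with an inducible beta-lactamase reporter linked to p53 activity. Compounds incubated 16 h at 37C before 2 h room-temperature CCF4-AM loading.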
# [3] = biological target: Cellular tumor antigen p53 (Homo sapiens) (UniProt P04637); experiment: TOX21_p53_BLA_p5_ratio: Tox21 HCT-116 p53 Agonism Beta-lactamase Assay, Ratio, Phase 5 (AID 2283599)
# Summary of the method: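 HCT-116 p53-bla cells (4000/well) plated 5 h, dosed with compound (217-fold DMSO dilution) for 16 h at 37 C; CCF4-AM substrate 2 h at room temperature. Activity is the 460/530 nm emission ratio (405 nm excitation), fitted in gain-of-signal direction versus DMSO.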
# [4] = TOX21_p53_BLA_p5_viability: Viability Assessment in the Tox21 HCT-116 p53 Agonism Beta-lactamase Assay, Phase 5 (AID 2283600)
# Summary of the method: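 Viability is taken from cellular ATP content, measured by luciferase luminescence in the same wells after the beta-lactamase ratio read. Cells are seeded at 4000 per well and exposed to DMSO-dissolved compounds, diluted 217-fold, for 16 h.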
# [5] = TOX21_p53_BLA_p3_viability: Viability Assessment in the Tox21 HCT-116 p53 Agonism Beta-lactamase Assay, Phase 3 (AID 2283593);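 also: cells exposed to compound for 16 h before reading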
# Summary of the method: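 HCT116 cells, 4000/well, dosed 5 h after plating by pin transfer (217-fold dilution from DMSO stock) and incubated 16 h at 37C, 5% CO2. Viability read as ATP luminescence with CellTiter-Glo after 30 min at room temperature.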
# [6] = biological target: Cellular tumor antigen p53 (Homo sapiens) (UniProt P04637); experiment: TOX21_p53_BLA_p3_ratio: Tox21 HCT-116 p53 Agonism Beta-lactamase Assay, Ratio, Phase 3 (AID 2283596)
# Summary of the method: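 Cells were seeded at 4000/well, rested 5 h at 37C, then dosed with DMSO compound solutions (217-fold dilution) for 16 h. CCF4-AM substrate was loaded for 2 h at room temperature, and the 460/530 nm emission ratio was fitted for gain of signal versus DMSO.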
# [7] = TOX21_p53_BLA_p4_viability: Viability Assessment in the Tox21 HCT-116 p53 Agonism Beta-lactamase Assay, Phase 4 (AID 2283597);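 also: hits lower the luminescence signal meaning cytotoxicity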
# Summary of the method: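 Viability is taken as cellular ATP: after 16 h compound exposure of HCT116 cells and a 2 h room-temperature CCF4-AM substrate step, CellTiter-Glo reagent is added and luminescence is measured 30 min later.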
# [8] = biological target: Cellular tumor antigen p53 (Homo sapiens) (UniProt P04637); experiment: TOX21_p53_BLA_p4_ratio: Tox21 HCT-116 p53 Agonism Beta-lactamase Assay, Ratio, Phase 4 (AID 2283601)
# Summary of the method: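 HCT-116 p53 beta-lactamase reporter cells (4000/well) preincubated 5 h, then compound (217-fold dilution of DMSO stock) for 16 h at 37C. CCF4-AM substrate added 2 h at room temperature; 460/530 nm emission ratio fitted upward versus DMSO.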
# PGR (gene 5241) = PGR (gene 5241) (UniProt P06401); experiment: TOX21_PR_BLA_Followup_Antagonist_ratio: Tox21 HEK293 Progesterone Receptor (PR) Antagonism Beta-lactamase Follow-Up Assay, Ratio (AID 2283934);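 also: PR-UAS-bla HEK293T cells stimulated with 1 nM R5020 agonist for 16 hr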
# Chain of PGR (gene 5241) (P06401 whole entry, looked up): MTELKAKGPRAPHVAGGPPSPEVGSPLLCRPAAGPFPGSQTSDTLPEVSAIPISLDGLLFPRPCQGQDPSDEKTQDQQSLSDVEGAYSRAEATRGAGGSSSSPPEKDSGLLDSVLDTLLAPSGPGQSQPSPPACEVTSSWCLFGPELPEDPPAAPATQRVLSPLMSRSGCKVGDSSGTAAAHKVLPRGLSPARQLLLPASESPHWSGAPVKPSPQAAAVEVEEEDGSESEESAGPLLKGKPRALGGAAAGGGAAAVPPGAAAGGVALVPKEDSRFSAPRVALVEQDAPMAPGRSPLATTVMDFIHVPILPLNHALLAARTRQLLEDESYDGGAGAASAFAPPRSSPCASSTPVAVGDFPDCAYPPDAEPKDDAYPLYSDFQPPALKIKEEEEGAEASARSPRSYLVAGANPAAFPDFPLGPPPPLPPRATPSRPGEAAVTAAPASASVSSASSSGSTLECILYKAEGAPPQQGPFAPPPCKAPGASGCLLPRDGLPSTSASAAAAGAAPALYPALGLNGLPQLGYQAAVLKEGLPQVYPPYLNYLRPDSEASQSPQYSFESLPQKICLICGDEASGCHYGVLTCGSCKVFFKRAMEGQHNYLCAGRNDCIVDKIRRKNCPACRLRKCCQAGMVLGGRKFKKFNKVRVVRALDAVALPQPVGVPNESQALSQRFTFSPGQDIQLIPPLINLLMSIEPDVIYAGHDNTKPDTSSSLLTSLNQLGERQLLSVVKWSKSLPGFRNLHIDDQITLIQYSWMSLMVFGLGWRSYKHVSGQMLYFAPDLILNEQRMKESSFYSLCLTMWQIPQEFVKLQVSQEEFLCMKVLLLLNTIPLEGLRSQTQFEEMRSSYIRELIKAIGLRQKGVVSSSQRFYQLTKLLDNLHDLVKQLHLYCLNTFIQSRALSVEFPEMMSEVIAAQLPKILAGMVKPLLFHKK
# Summary of the method: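 Measured in PR-UAS-bla HEK293T cells co-treated with compound and 1 nM promegestone for 16 hr; beta-lactamase ratio read after 2 h FRET substrate loading, with parallel CellTiter-Glo cytotoxicity.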
# [9] = TOX21_PR_BLA_Followup_Agonist_viability: Viability Assessment in the Tox21 HEK293 Progesterone Receptor (PR) Agonism Beta-lactamase Follow-Up Assay (AID 2283935);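 also: signal loss means lower viability so actives are cytotoxic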
# Summary of the method: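 Viability is read as CellTiter-Glo luminescence, where loss of signal indicates cytotoxicity. The cells are PR-UAS-bla HEK293T given compounds for 16 hr at 37C and 5% CO2, in the same wells used for the bla readout.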
# [10] = TOX21_PR_LUC_Followup_Antagonist_viability: Viability Assessment in the Tox21 HEK293 Progesterone Receptor (PR) Antagonism Luciferase Follow-Up Assay (AID 2283940)
# Summary of the method: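 Loss of CellTiter-Glo ATP signal indicates cytotoxicity in HEK293-PR-A-luc cells grown in 10% charcoal-stripped FBS medium, seeded 3,000 per well and incubated 16 h with compound at 37C.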
# [11] = TOX21_PR_LUC_Followup_Agonist_viability: Viability Assessment in the Tox21 HEK293 Progesterone Receptor (PR) Agonism Luciferase Follow-Up Assay (AID 2283941);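 also: loss of signal means cytotoxicity so actives lower viability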
# Summary of the method: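 Seeding: HEK293-PR-A-luc, 3,000 cells/well, 5 h at 37C. Treatment: compound in DMSO, 16 h, 37C. Read: CellTiter-Glo ATP luminescence, signal loss taken as lower viability.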
# [12] = biological target: Thyroid hormone receptor alpha (Rattus norvegicus) + Thyroid hormone receptor beta (Rattus norvegicus) (UniProt P18113+P63059); experiment: TOX21_TR_LUC_GH3_Antagonist_Followup: Tox21 GH3 Thyroid Hormone Receptor Antagonism Luciferase Follow-Up Assay (AID 2283942)
# Summary of the method: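 Luminescence read-out (ONE-Glo, 30 min at room temperature) in GH3 reporter cells challenged with 1.0 nM T3 final. Compounds ran at 92 uM to 5nM over 15 concentrations for 24 h; DMSO served as negative control and baseline.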
# THRB (gene 7068) [13] = biological target: THRB (gene 7068) (UniProt P10828); experiment: TOX21_TRB_BLA_Antagonist_Followup_ratio: Tox21 Thyroid Hormone Receptor beta Antagonism Beta-lactamase (BLA) Follow-Up Assay, Ratio (AID 2283958)
# Chain of THRB (gene 7068) (P10828 whole entry, looked up, the tested form may be a part): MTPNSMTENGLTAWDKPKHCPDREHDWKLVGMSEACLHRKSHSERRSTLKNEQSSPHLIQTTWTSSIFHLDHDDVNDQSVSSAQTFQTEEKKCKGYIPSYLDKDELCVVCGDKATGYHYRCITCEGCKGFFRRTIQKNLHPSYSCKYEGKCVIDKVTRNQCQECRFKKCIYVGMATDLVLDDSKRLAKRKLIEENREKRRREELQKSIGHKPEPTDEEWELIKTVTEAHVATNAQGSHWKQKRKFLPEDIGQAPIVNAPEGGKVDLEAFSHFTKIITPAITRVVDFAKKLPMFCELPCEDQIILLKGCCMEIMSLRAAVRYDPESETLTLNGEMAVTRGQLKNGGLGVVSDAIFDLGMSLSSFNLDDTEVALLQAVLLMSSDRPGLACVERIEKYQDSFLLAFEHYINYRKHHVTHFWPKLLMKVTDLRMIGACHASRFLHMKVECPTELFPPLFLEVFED
# Summary of the method: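 Using charcoal-stripped 2% FBS medium, human TRβ-LBD/GAL4 reporter HEK293T cells received test compounds for 18 h. The endpoint is the cleaved-to-uncleaved substrate ratio (460/530 nm).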
# THRB (gene 7068) [14] = biological target: THRB (gene 7068) (UniProt P10828); experiment: TOX21_TRB_COA_Antagonist_Followup_ratio: Tox21 Thyroid Hormone Receptor beta Antagonism through Coactivator Recruitment Follow-Up Assay, Ratio (AID 2283967)
# Summary of the method: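 GST-TRb LBD 5.0 nM + 0.10% BSA, compound added; fluorescein-SRC-2 peptide 200 nM, Tb-anti-GST Ab 2 nM. TR-FRET, ex 340 / em 520:495 ratio. Norm: DMSO 0%, T3 100%.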
# [15] = biological target: Retinoic acid receptor RXR-alpha (Homo sapiens) (UniProt P19793); experiment: TOX21_TR_RXR_BLA_Antagonist_Followup_ratio: Tox21 Thyroid Hormone Receptor beta Retinoid X Receptor alpha (RXRa) Antagonism Beta-lactamase (BLA) Follow-Up Assay, Ratio (AID 2283972)
# Chain of Retinoic acid receptor RXR-alpha (Homo sapiens) (P19793 whole entry, looked up, the tested form may be a part): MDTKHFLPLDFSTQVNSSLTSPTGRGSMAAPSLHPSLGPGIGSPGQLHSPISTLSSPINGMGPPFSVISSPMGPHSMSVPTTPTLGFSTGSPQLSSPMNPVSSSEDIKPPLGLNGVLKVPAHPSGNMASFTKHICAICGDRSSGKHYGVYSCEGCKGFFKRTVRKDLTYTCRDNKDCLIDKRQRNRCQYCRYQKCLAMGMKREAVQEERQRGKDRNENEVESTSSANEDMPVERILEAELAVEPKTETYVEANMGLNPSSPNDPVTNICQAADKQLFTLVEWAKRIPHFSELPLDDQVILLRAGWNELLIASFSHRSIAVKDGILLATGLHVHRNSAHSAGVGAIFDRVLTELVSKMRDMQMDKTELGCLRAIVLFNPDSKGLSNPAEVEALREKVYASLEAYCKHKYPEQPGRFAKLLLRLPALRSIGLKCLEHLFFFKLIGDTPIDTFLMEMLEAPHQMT
# Summary of the method: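 Antagonist mode used GAL4 UAS-driven beta-lactamase in HEK293T cells expressing RXRa, treated for 16 h with compound concentration series. Activity was taken from the blue/green (460:530 nm) ratio of cleaved to uncleaved substrate.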
# [16] = TOX21_TR_RXR_BLA_Antagonist_Followup_viability: Viability Assessment in the Tox21 Thyroid Hormone Receptor beta Retinoid X Receptor alpha (RXRa) Antagonism Beta-lactamase (BLA) Follow-Up Assay (AID 2283979)
# Summary of the method: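 RXRa-bla HEK293T cells (2,500/well, phenol red-free DMEM, 2% charcoal-stripped FBS) were attached 5 h, then exposed to compounds at 11 concentrations in triplicate for 16 h at 37C. Viability measured by CellTiter-Glo ATP luminescence, bidirectional fitting versus DMSO.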
# [17] = CCTE_Harrill_HTTr_Viability_MCF7: CCTE's 6-hour Cell Viability Assessment for the High-Throughput Transcriptomics (HTTr) Platform, in MCF-7 cells cultured in DMEM + 10% fetal bovine serum, Harrill Lab (AID 2284010; active = hit-call score of the fitted dose curve at least 0.9, where 1 is the maximum; inactive = score below 0.9)
# Summary of the method: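 Eight-point concentration series, six-hour exposure. Propidium iodide exclusion imaged to assess membrane integrity as a cytotoxicity readout; bidirectional fitting was done with DMSO as negative control and activity baseline.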
# [18] = CCTE_Harrill_HTTr_Apoptosis_MCF7: CCTE's 6-hour Apoptosis Assessment for the High-Throughput Transcriptomics (HTTr) Platform, in MCF-7 cells cultured in DMEM + 10% fetal bovine serum, Harrill Lab (AID 2284011; active = hit-call score of the fitted dose curve at least 0.9, where 1 is the maximum; inactive = score below 0.9)
# Summary of the method: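 Cells are dosed with test chemicals at eight concentrations and imaged 6 hours later for caspase-3/7 activity using a green fluorogenic detection reagent. Activity is fitted in both directions against DMSO controls.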
smiles,measurement,setting,value
CC(=O)C(C)(C)C,outcome,[1],inactive
same,outcome,[2],inactive
same,outcome,[3],inactive
same,outcome,[4],inactive
O=[N+]([O-])c1ccc(CBr)cc1,outcome,[1],inactive
same,outcome,[5],inactive
same,AC50,[6],94.3 µM (active)
same,outcome,[7],inactive
CCC(=O)OC1(c2ccccc2)CCN(C)CC1,outcome,[1],inactive
same,outcome,[2],inactive
same,outcome,[4],inactive
C=CC[C@]1(O)CC[C@H]2[C@@H]3CCC4=CC(=O)CCC4=C3C=C[C@@]21C,outcome,[1],inactive
same,outcome,[5],inactive
same,outcome,[6],inactive
same,outcome,[7],inactive
same,outcome,[3],inactive
same,outcome,[8],inactive
same,outcome,PGR (gene 5241),inactive
same,outcome,[9],inactive
same,outcome,[10],inactive
same,outcome,[11],inactive
same,outcome,[12],inactive
same,outcome,THRB (gene 7068) [13],inactive
same,outcome,THRB (gene 7068) [14],inactive
same,outcome,[15],inactive
same,outcome,[16],inactive
C=CC(C)=O,outcome,[1],inactive
same,outcome,[5],inactive
same,outcome,[6],inactive
same,outcome,[7],inactive
same,outcome,[3],inactive
same,outcome,[4],inactive
COC(C)(C)CCCC(C)C/C=C/C(C)=C/C(=O)OC(C)C (configuration not stated),outcome,[1],inactive
same,outcome,[5],inactive
same,outcome,[6],inactive
same,outcome,[7],inactive
same,outcome,[3],inactive
same,outcome,[4],inactive
same,outcome,[8],inactive
CCC(C(N)=O)N1CCCC1=O (configuration not stated),outcome,[1],inactive
same,outcome,[2],inactive
same,outcome,[3],inactive
same,outcome,[4],inactive
CC(Cc1ccccc1)NCc1ccccc1Cl (configuration not stated),outcome,[1],inactive
same,outcome,[5],inactive
same,outcome,[6],inactive
same,outcome,[7],inactive
same,outcome,[3],inactive
same,outcome,[4],inactive
same,outcome,[8],inactive
OCCSSCCO,outcome,[1],inactive
same,outcome,[2],inactive
same,outcome,[3],inactive
same,outcome,[8],inactive
same,outcome,[17],inactive
CC1(C)C(/C=C(\Cl)C(F)(F)F)C1C(=O)OC(C#N)c1cccc(Oc2ccccc2)c1 (configuration not stated),outcome,[1],inactive
same,outcome,[5],inactive
same,outcome,[6],inactive
same,outcome,[7],inactive
same,outcome,[8],inactive
ClC(Cl)(Cl)C(Cl)(Cl)Cl,outcome,[1],inactive
same,outcome,[2],inactive
same,outcome,[4],inactive
O=C1CCCCC1Cl (configuration not stated),outcome,[1],inactive
same,outcome,[5],inactive
same,outcome,[6],inactive
same,outcome,[7],inactive
CC(C)[C@@]1(NC(=O)[C@@H]2C[C@@H]3c4cccc5[nH]cc(c45)C[C@H]3N(C)C2)O[C@@]2(O)[C@@H]3CCCN3C(=O)[C@H](Cc3ccccc3)N2C1=O,outcome,[1],inactive
same,outcome,[5],inactive
same,outcome,[6],inactive
same,AC50,[7],33.9 µM (active)
same,outcome,[7],inactive
same,outcome,[4],inactive
same,outcome,[8],inactive
C[C@@H]1[C@@H]2Cc3ccc(O)cc3[C@@]1(C)CCN2CC1CC1,outcome,[1],inactive
same,outcome,[2],inactive
same,outcome,[4],inactive
CCN(CC)C(=O)N[C@H]1C[C@@H]2c3cccc4[nH]cc(c34)C[C@H]2N(C)C1,outcome,[1],inactive
same,outcome,[5],inactive
same,outcome,[6],inactive
same,outcome,[7],inactive
same,outcome,[4],inactive
CCOS(C)(=O)=O,outcome,[1],inactive
same,outcome,[5],inactive
same,outcome,[6],inactive
same,outcome,[7],inactive
same,outcome,[3],inactive
same,outcome,[8],inactive
Oc1ccc(C2(c3ccc(O)cc3)CCCCC2)cc1,AC50,[1],72.1 µM (active)
same,AC50,[5],44.1 µM (active)
same,AC50,[6],83.7 µM (active)
same,AC50,[7],46.3 µM (active)
same,AC50,[3],82.3 µM (active)
same,AC50,[4],74 µM (active)
same,AC50,[8],82.9 µM (active)
same,outcome,[17],inactive
same,outcome,[18],inactive
